According to PubChem BioAssay AID1159580 (chemical genetic matrix, 2015):
Where “and” joins values, the source holds several entries; their conditions need not be identical. Equal entries are not always repeated. Among all 5,500 compounds or so, about 2,000 (36%) were called active. Inconclusive results (about 18%) are left out. Rule as the data show it: active = normalized growth mostly below about 0.91 (no sharp cut-off); inconclusive = no clear call, values can overlap the other calls; inactive = mostly above about 0.92. Some of the results follow.

Test: chemical genetic growth profiling, strain panel (AID 1159580);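 also: tested at 20 µM; growth read once vehicle control cultures reached saturation at 30 °C; 1 = growth at the plate median or of vehicle wells; lower values mean less growth of the strain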
Conditions: S. cerevisiae deletion strains, growth OD

Structure (SMILES): COc1cc(C)c2c(=O)cc(-c3ccccc3)oc2c1
- normalized growth (locus YAL021C, strain ccr4, stronger effect = lower value): 0.983 (inactive)
- normalized growth (locus YAL026C, strain drs2, stronger effect = lower value): 0.922 (inactive)
- normalized growth (locus YAL030W, strain snc1, stronger effect = lower value): 0.928 (active)
- normalized growth (locus YBL061C, strain skt5, stronger effect = lower value): 0.915 (active)
- normalized growth (locus YBR009C, strain hhf1, stronger effect = lower value): 0.946 (inactive)
- normalized growth (locus YBR021W, strain FUR4, stronger effect = lower value): 0.921 (inactive)
- normalized growth (locus YBR023C, strain chs3, stronger effect = lower value): 0.913 (active)
- normalized growth (locus YBR171W, strain sec66, stronger effect = lower value): 0.911 (inactive)
- normalized growth (locus YBR229C, strain ROT2, stronger effect = lower value): 0.984 (inactive)
- normalized growth (locus YBR231C, strain swc5, stronger effect = lower value): 0.925 (inactive)
- normalized growth (locus YBR279W, strain paf1, stronger effect = lower value): 0.942 (inactive)
- normalized growth (locus YCL011C, strain gbp2, stronger effect = lower value): 0.891 (active)
- normalized growth (locus YCL016C, strain dcc1, stronger effect = lower value): 0.93 (inactive)
- normalized growth (locus YCL029C, strain bik1, stronger effect = lower value): 0.968 (inactive)
- normalized growth (locus YCL061C, strain MRC1, stronger effect = lower value): 0.927 (inactive)
- normalized growth (locus YCL069W, strain vba3, stronger effect = lower value): 0.939 (inactive)
- normalized growth (locus YCR088W, strain abp1, stronger effect = lower value): 0.92 (active)
- normalized growth (locus YDL005C, strain med2, stronger effect = lower value): 0.956 (inactive)
- normalized growth (locus YDL035C, strain GPR1, stronger effect = lower value): 1.01 (inactive)
- normalized growth (locus YDL040C, strain nat1, stronger effect = lower value): 0.93 (active)
- normalized growth (locus YDL074C, strain BRE1, stronger effect = lower value): 0.896 (inactive)
- normalized growth (locus YDL101C, strain DUN1, stronger effect = lower value): 0.948 (inactive)
- normalized growth (locus YDL134C, strain PPH21, stronger effect = lower value): 0.998 (inactive)
- normalized growth (locus YDL185W, strain tfp1, stronger effect = lower value): 0.979 (inactive)
- normalized growth (locus YDL192W, strain arf1, stronger effect = lower value): 0.966 (inactive)
- normalized growth (locus YDR001C, strain nth1, stronger effect = lower value): 0.938 (inactive)
- normalized growth (locus YDR069C, strain doa4, stronger effect = lower value): 0.941 (inactive)
- normalized growth (locus YDR101C, strain arx1, stronger effect = lower value): 0.989 (inactive)
- normalized growth (locus YDR137W, strain rgp1, stronger effect = lower value): 0.762 (active)
- normalized growth (locus YDR150W, strain NUM1, stronger effect = lower value): 1.02 (inactive)
- normalized growth (locus YDR159W, strain sac3, stronger effect = lower value): 0.9 (inactive)
- normalized growth (locus YDR162C, strain NBP2, stronger effect = lower value): 0.996 (inactive)
- normalized growth (locus YDR195W, strain ref2): 1 (inactive)
- normalized growth (locus YDR297W, strain sur2, stronger effect = lower value): 0.927 (inactive)
- normalized growth (locus YDR318W, strain mcm21, stronger effect = lower value): 0.968 (inactive)
- normalized growth (locus YDR334W, strain swr1, stronger effect = lower value): 0.938 (inactive)
- normalized growth (locus YDR335W, strain msn5, stronger effect = lower value): 0.942 (inactive)
- normalized growth (locus YDR388W, stronger effect = lower value): 0.967 (inactive)
- normalized growth (locus YDR392W, strain spt3, stronger effect = lower value): 0.47 (active)
- normalized growth (locus YDR502C, strain sam2, stronger effect = lower value): 0.977 (inactive)
- normalized growth (locus YEL003W, strain gim4, stronger effect = lower value): 0.893 (active)
- normalized growth (locus YEL037C, strain rad23, stronger effect = lower value): 0.942 (inactive)
- normalized growth (locus YEL061C, strain CIN8 (second series), stronger effect = lower value): 0.926 (inactive)
- normalized growth (locus YEL061C, strain CIN8, stronger effect = lower value): 0.985 (inactive)
- normalized growth (locus YER015W, strain faa2, stronger effect = lower value): 0.945 (inactive)
- normalized growth (locus YER016W, strain bim1, stronger effect = lower value): 0.935 (inactive)
- normalized growth (locus YER110C, stronger effect = lower value): 0.963 (inactive)
- normalized growth (locus YER111C, strain swi4, stronger effect = lower value): 0.96 (inactive)
- normalized growth (locus YER155C, strain BEM2 (second series), stronger effect = lower value): 0.505 (active)
- normalized growth (locus YER155C, strain BEM2, stronger effect = lower value): 0.973 (inactive)
- normalized growth (locus YER167W, strain BCK2, stronger effect = lower value): 0.994 (inactive)
- normalized growth (locus YFR010W, strain ubp6, stronger effect = lower value): 0.933 (inactive)
- normalized growth (locus YGL078C, strain dbp3, stronger effect = lower value): 0.972 (inactive)
- normalized growth (locus YGL086W, strain mad1, stronger effect = lower value): 0.973 (inactive)
- normalized growth (locus YGL167C, strain pmr1, stronger effect = lower value): 0.913 (active)
- normalized growth (locus YGL173C, strain kem1, stronger effect = lower value): 0.935 (inactive)
- normalized growth (locus YGL227W, strain vid30, stronger effect = lower value): 0.924 (inactive)
- normalized growth (locus YGL240W, strain doc1, stronger effect = lower value): 0.856 (active)
- normalized growth (locus YGL248W, strain PDE1, stronger effect = lower value): 0.955 (inactive)
- normalized growth (locus YGL253W, strain hxk2, stronger effect = lower value): 0.909 (active)
- normalized growth (locus YGR078C, strain PAC10, stronger effect = lower value): 0.955 (inactive)
- normalized growth (locus YGR135W, strain pre9, stronger effect = lower value): 0.98 (inactive)
- normalized growth (locus YGR252W, strain gcn5, stronger effect = lower value): 0.96 (inactive)
- normalized growth (locus YHR013C, strain ard1, stronger effect = lower value): 0.904 (inactive)
- normalized growth (locus YHR027C, strain rpn1, stronger effect = lower value): 0.94 (inactive)
- normalized growth (locus YHR030C, strain SLT2, stronger effect = lower value): 0.995 (inactive) and 0.867 (inactive)
- normalized growth (locus YHR079C, strain IRE1 (second series), stronger effect = lower value): 0.974 (inactive)
- normalized growth (locus YHR079C, strain IRE1, stronger effect = lower value): 0.868 (inactive)
- normalized growth (locus YHR094C, strain hxt1, stronger effect = lower value): 0.965 (inactive)
- normalized growth (locus YHR129C, strain ARP1, stronger effect = lower value): 0.976 (inactive)
- normalized growth (locus YHR142W, strain chs7, stronger effect = lower value): 0.73 (active)
- normalized growth (locus YHR200W, strain rpn10, stronger effect = lower value): 0.963 (inactive)
- normalized growth (locus YIL066C, strain RNR3, stronger effect = lower value): 0.996 (inactive)
- normalized growth (locus YIL073C, strain SPO22, stronger effect = lower value): 0.949 (inactive)
- normalized growth (locus YIL125W, strain kgd1, stronger effect = lower value): 0.964 (inactive)
- normalized growth (locus YIR030C, strain dcg1, stronger effect = lower value): 0.958 (inactive)
- normalized growth (locus YJL092W, strain hpr5, stronger effect = lower value): 0.923 (inactive)
- normalized growth (locus YJL095W, strain BCK1 (second series), stronger effect = lower value): 0.919 (active)
- normalized growth (locus YJL095W, strain BCK1, stronger effect = lower value): 0.914 (inactive) and 0.876 (active)
- normalized growth (locus YJL115W, strain asf1, stronger effect = lower value): 0.955 (inactive)
- normalized growth (locus YJL129C, strain trk1, stronger effect = lower value): 0.833 (active)
- normalized growth (locus YJL134W, strain LCB3, stronger effect = lower value): 0.987 (inactive)
- normalized growth (locus YJL154C, strain vps35, stronger effect = lower value): 0.942 (inactive)
- normalized growth (locus YJL164C, strain tpk1, stronger effect = lower value): 0.909 (active)
- normalized growth (locus YJL166W, strain qcr8, stronger effect = lower value): 0.893 (active)
- normalized growth (locus YJL168C, strain set2, stronger effect = lower value): 0.969 (inactive)
